# Measurements published in publication PMC4336329 (PLoS ONE, 2015).
# Out of some 310,000 compounds screened, about 14,000 (4.5%) showed an effect of 50% or more. The effect is printed as a negative number. This is one part of a sample in which strong results are shown more often than they occur.
# Biological target: human ether-à-go-go-related gene (hERG) potassium channel (human, UniProt Q12809)
# Test: primary screen, population patch clamp on CHO cells stably expressing hERG; higher = less effect of the substance
# 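Further: peak tail current of the secondary pulse compared with the same well before compound.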
# Sequence of human ether-à-go-go-related gene (hERG) potassium channel (Q12809 whole entry, looked up): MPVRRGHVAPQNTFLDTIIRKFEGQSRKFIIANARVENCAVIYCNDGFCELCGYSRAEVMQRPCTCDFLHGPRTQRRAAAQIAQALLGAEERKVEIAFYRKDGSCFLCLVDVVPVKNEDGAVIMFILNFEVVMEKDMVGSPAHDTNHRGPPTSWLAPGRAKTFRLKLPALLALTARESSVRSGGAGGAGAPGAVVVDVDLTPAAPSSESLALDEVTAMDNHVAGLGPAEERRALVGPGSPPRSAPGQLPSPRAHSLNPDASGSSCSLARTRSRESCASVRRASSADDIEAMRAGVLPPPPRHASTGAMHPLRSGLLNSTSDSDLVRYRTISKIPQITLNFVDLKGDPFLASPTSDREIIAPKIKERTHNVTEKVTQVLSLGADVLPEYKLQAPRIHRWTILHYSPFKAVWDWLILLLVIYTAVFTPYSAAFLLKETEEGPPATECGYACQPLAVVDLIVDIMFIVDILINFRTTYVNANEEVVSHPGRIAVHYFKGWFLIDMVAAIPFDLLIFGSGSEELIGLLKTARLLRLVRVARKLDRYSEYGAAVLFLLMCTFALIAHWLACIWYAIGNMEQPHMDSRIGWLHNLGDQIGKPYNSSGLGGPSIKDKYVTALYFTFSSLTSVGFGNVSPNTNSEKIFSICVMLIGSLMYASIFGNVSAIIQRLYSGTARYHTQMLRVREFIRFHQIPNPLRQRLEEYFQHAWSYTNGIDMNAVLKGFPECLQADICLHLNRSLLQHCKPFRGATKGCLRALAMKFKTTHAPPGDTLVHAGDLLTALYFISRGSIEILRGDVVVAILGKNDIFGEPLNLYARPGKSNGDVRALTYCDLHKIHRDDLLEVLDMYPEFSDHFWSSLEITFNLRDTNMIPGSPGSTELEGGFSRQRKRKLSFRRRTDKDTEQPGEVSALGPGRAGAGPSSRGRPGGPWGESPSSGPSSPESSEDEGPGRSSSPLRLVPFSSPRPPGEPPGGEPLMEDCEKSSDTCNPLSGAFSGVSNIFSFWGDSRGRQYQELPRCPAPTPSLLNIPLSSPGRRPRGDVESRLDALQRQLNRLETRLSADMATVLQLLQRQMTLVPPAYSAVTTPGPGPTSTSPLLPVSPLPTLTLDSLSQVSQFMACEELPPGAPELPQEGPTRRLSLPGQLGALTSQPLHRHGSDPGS
row,Structure (SMILES),"hERG current change (%, negative = inhibition) at 10uM"
1,CC1(C)Cc2c(cnn2-c2cccc(F)c2)C(NC(=O)CSc2ccncc2)C1 (centres unmarked),-56.5%
2,CC(C)c1ccc(-c2csc(NC(=O)c3cccs3)c2C(=O)O)cc1,18.3%
3,CCOc1ccc(N2CC(NC(=O)c3cccc4ccccc34)CC2=O)cc1 (centres unmarked),3.75%
4,O=C(Nc1ccc(S(=O)(=O)N2CCOCC2)cc1)c1ccccc1F,6.32%
5,COc1ccc(C(=S)N2CCN(C)CC2)cc1,-22.8%
6,Cc1ccc(S(=O)(=O)N2CCCCC2)cc1NC(=O)c1ccc2c(=O)n3c(nc2c1)CCCCC3,-64.1%
7,COc1ccc(N(CC(=O)NCc2ccc3c(c2)OCO3)C(=O)c2csnn2)cc1,-13.6%
8,Cc1ccc(S(=O)(=O)N(C)C)cc1NC(=O)C(C)N(C)CCOc1ccc(Cl)cc1 (centres unmarked),-26.7%
9,OCC1(Cc2ccccc2)CCN(Cc2ccc(-c3ccco3)cc2)CC1,-66.6%
10,O=C(CSc1ncccn1)Nc1ccc(S(=O)(=O)N2CCCCC2)cc1,-12.9%
11,Cc1c(NC(=O)COc2ccccc2Cl)c(=O)n(-c2ccccc2)n1C,-4.59%
12,O=C(NNC(=S)Nc1ccc(Cl)cc1Cl)c1cccnc1,8.1%
13,COCc1cc(C)nc(SCC(=O)Nc2ccc3c(c2)OCCO3)c1C#N,13.4%
14,COc1ccc(-c2cc3c(=O)n(CC(=O)NCCCN4CCN(Cc5ccccc5)CC4)ncn3n2)cc1,-54.8%
15,COCCC(=O)N1CCC(n2nccc2NC(=O)CCc2ccccc2)CC1,14.2%
16,Cc1cccc(OCc2nnc(SCC(=O)Nc3cccc(C(=O)N4CCOCC4)c3)o2)c1C,-2.16%
17,COc1ccc(N2C(=O)CC(N3CCN(c4ccccc4OC)CC3)C2=O)cc1 (centres unmarked),6.7%
18,COc1ccccc1C1OC(c2cccc([N+](=O)[O-])c2)=NN1C(C)=O (centres unmarked),-62%
19,CCOC(=O)N1CCC(n2c(SCC(=O)NCc3ccccc3)nc3ccccc3c2=O)CC1,-46.6%
20,COc1ccc(C(=O)CN2CCN(CCN3C(=O)c4cccc5cccc(c45)C3=O)CC2)cc1,-26.5%
21,CCCn1c(=O)[nH]c(=O)c2c1nc(-c1ccc(C#N)cc1)n2CCOC,-2.78%
22,CCn1c(NCc2cc(OC)c(OC)c(OC)c2)nc2ccccc21.Cl,-25.3%
23,CN(C)C1=NC[C@H](Cc2ccccc2)N1CCCC1CCCC1,-71.2%

row,Structure (SMILES),"hERG current change (%, negative = inhibition) at 10uM"
1,Cc1c(C(=O)Nc2ccc(S(=O)(=O)Nc3ncccn3)cc2)oc2ccc(Cl)cc12,-17.4%
2,O=C(CN1CCN(S(=O)(=O)c2ccc(F)cc2)CC1)Nc1ccc(Cl)cn1,-62.7%
3,CSCCC(=O)N1CCCC(CNC(=O)c2ccc(-c3ccccc3)cc2)C1 (centres unmarked),-73.2%
4,Cc1cc(C)nc(/N=C(\N)Nc2ccc(-c3ccccc3)cc2)n1,-81.6%
5,NC(=O)C1(N2CCCCC2)CCN(C(=O)c2cccn3c(=O)c4cc(Cl)ccc4nc23)CC1,-30.1%
6,COc1ccc(OC)c(-n2nnnc2SCC(=O)Nc2nc(C)c(C)s2)c1,-1.73%
7,O=C(CN1C(=O)S/C(=C\c2ccc(O)c([N+](=O)[O-])c2)C1=O)Nc1ccc(N2CCOCC2)cc1,12.2%
8,COC(=O)c1ccc(OCC2c3cc(OC)c(OC)cc3CCN2C(=O)C2CC2)cc1 (centres unmarked),-56.3%
9,O=C(/C=C/c1ccccc1)N1CCN(C(=O)c2ccco2)CC1,-28.6%
10,COc1ccc(NC2CCCN(C(=O)c3oc(C)cc3C)C2)cc1OC (centres unmarked),16.2%
11,COc1cccc(OC)c1OCC(O)CN1CCN(c2ccccc2)CC1.Cl (centres unmarked),-33.3%
12,Nc1c(-c2ccccc2)cnn1-c1cccc(Cl)c1,-12.3%
13,COc1ccccc1OCCNC(=O)c1cc([N+](=O)[O-])cc([N+](=O)[O-])c1,12.2%
14,Cc1ccccc1-n1ncc2c1CC(C)(C)CC2NC(=O)c1cn[nH]c1C (centres unmarked),-6.22%
15,O=C(Nc1ccccc1)c1ccccc1Oc1ccc(C(F)(F)F)cc1[N+](=O)[O-],9.75%
16,CCn1nc(-c2ccccc2)nc2c(=O)n(C)c(=O)nc1-2,-27.6%
17,COc1ccc(C2Nc3ccccc3C(=O)N2Cc2ccco2)cc1CN1C(=O)c2ccccc2C1=O (centres unmarked),-20.7%
18,Brc1cccc(C=Nc2cccc3ncccc23)c1,7.37%
19,CCc1cc2c(=O)[nH]cnc2s1,-3.48%
20,COc1ccc(CC(=O)Nc2nc3ccccc3s2)cc1S(=O)(=O)N1CCOCC1,-65.9%
21,Cc1ccccc1C(=O)Oc1cccc(Nc2ncnc3ccccc23)c1,-3.38%
22,Cn1c(=O)[nH]c(=O)c2c1nc(N1CCCCC1)n2CCSc1nc2ccccc2o1,11.1%
23,O=C(O)/C=C/C(=O)c1ccc(O)cc1,2.05%

row,Structure (SMILES),"hERG current change (%, negative = inhibition) at 10uM"
1,COc1ccc([C@@H]2[C@H]3C(=O)N(c4cccc(C(F)(F)F)c4)C(=O)[C@H]3ON2C)cc1,-12.1%
2,COc1ccc(NC(=O)CN2C(=O)C(C)Oc3ccc(C)cc32)cc1 (centres unmarked),3.11%
3,Cc1ccc(C(=O)N/C(=C/c2cccs2)C(=O)N2CCCCC2)cc1,-35.4%
4,Cn1c(=O)n(C)c2cc(NC(=O)COc3ccc(F)cc3)ccc21,-41.8%
5,CC(C)(C)OC(=O)N1CCC(CNC(=O)c2cccs2)CC1,10.9%
6,Cc1cc(NC(=O)COC(=O)c2cc(S(=O)(=O)N(C)c3ccccc3)ccc2Cl)no1,0.766%
7,Cc1ccc(C)c(N2CCN(C(=O)CCS(=O)(=O)c3ccc4c(c3)oc(=O)n4C)CC2)c1,-48.6%
8,COc1ccc(Br)cc1CNCC1CCCO1 (centres unmarked),5.7%
9,COc1ccc(NC(=O)CCC(=O)c2cccs2)cc1Cl,17.6%
10,CCOC(=O)C(CCCOc1ccccc1C)C(=O)OCC,6.43%
11,Cc1cnc(CN2CCc3c([nH]c4ccccc34)C2CC(C)C)[nH]1 (centres unmarked),-45.1%
12,NC(=O)[C@@H]1CCCN1Cc1nc(Cc2ccccc2F)no1,7.29%
13,Cn1nc(C(=O)NCc2cccc(Cl)c2)c2c1-c1ccccc1S(=O)(=O)C2,9.4%
14,Br.O=S(=O)(c1ccc(-c2csc(Nc3ccc(Br)cc3)n2)cc1)N1CCCC1,10.2%
15,Cl.OC(COCc1ccc2c(c1)OCO2)CN1CCC(Cc2ccccc2)CC1 (centres unmarked),-87.6%
16,O=C(CSc1nnc(-c2cccnc2)n1-c1ccc(F)cc1)NCc1ccc2c(c1)OCO2,-72.5%
17,CSCCC(NC(=O)COc1ccccc1)C(=O)N1CCN(C(C)=O)CC1 (centres unmarked),-5.67%
18,Cc1cccc(NC(=O)c2ccc3c(=O)n4c(nc3c2)CCCCC4)n1,-67.2%
19,Cc1nnc(SCC(=O)N2c3ccccc3CC2C)s1 (centres unmarked),-54.2%
20,O=C(N/N=C1/SCC(=O)N1Cc1ccco1)c1ccccc1F,20.1%
21,CCN1C(=S)N[C@@H](c2cccs2)C(C(=O)OC)=C1C,4.42%
22,Cc1noc(C)c1COc1ccc(C(=O)N(C)CCOc2ccccc2)cc1,-26.2%
23,COc1ccc(CCNC(=O)CSc2nc(N)cc(=O)[nH]2)cc1OC,29.6%

row,Structure (SMILES),"hERG current change (%, negative = inhibition) at 10uM"
1,CN(CCCNC(=O)CSc1cc(=O)n(C)c2ccc(Cl)cc12)Cc1ccccc1,-61.2%
2,COc1ccc(N2CCN(CC(O)c3c[nH]c4ccc(OC)cc34)CC2C)cc1 (centres unmarked),-68.1%
3,COc1ccc(-n2c(N)c(C(=O)NCc3ccco3)c3nc4ccccc4nc32)cc1OC,16.7%
4,CCN1CCN(C2=NC(=O)/C(=C/c3ccc(C)o3)S2)CC1,-20.9%
5,CCOc1ccc(NCc2cccn2-c2nnc(N3CCC(C(=O)NCCCN4C(C)CCCC4C)CC3)s2)cc1 (centres unmarked),-69.3%
6,O=C(CSc1ncnc2ccccc12)Nc1cc(S(=O)(=O)N2CCCCC2)ccc1Cl,14.4%
7,CC(=O)Nc1ccc(NC(=O)CSc2ccc(-c3cccs3)nn2)cc1,11.4%
8,O=S(=O)(c1cccc2cccnc12)N1CCN(Cc2ccccc2)CC1,-0.188%
9,COc1cccc(Cn2c(=S)[nH]c3ccc(N4CCOCC4)cc3c2=O)c1,-8.19%
10,O=C(COc1cc2oc(=O)c3c(c2cc1Cl)CCC3)NCC1CCC(C(=O)O)CC1 (centres unmarked),5.36%
11,COc1ccc(NC(=O)CN(C)CCOc2ccc(Cl)cc2)cc1OC.O=C(O)C(=O)O,-17.4%
12,CCc1ccccc1NC(=O)C1CCCN1S(=O)(=O)c1ccc2c(c1)n(C)c(=O)c(=O)n2C (centres unmarked),-3.91%
13,Cc1ccc(Cn2nnnc2CN2CCC(O)(c3ccccc3F)CC2)cc1,-21.5%
14,COc1ccc(N2CCN(CC(=O)NC(C)c3ccccc3)CC2)cc1 (centres unmarked),20.6%
15,Cc1oc2cc(O)ccc2c(=O)c1Oc1ccccc1,-10.2%
16,COC(=O)c1ccccc1NC(=O)N1CCN(S(=O)(=O)c2ccc(Cl)cc2)CC1,7.58%
17,CC(C)c1ccc(NC(=O)[C@H](NC(=O)[C@@H]2Cc3ccccc3CN2)c2ccccc2)cc1,-6.39%
18,O=C(CCCc1ccccc1)NCCCc1ccccc1,-10.9%
19,Cc1ccc2nc(-c3ccc(N4C(=NC(=O)CCC(=O)O)SC5CS(=O)(=O)CC54)cc3)sc2c1 (centres unmarked),-19.3%
20,COc1ccc(NC(=O)CN(c2ccccc2F)S(=O)(=O)c2ccc(C)cc2)cc1,10.6%
21,CSC1=NC2(CC(c3ccccc3)Oc3cc(O)ccc32)CC(C)(C)N1 (centres unmarked),-76.1%
22,Cc1sc2ncnc(N3CCC(C(=O)Nc4ccccc4C(C)(C)C)CC3)c2c1C,-15.2%
23,O=[N+]([O-])c1ccccc1/C=C/C=N/n1c(-c2ccc(Cl)cc2)n[nH]c1=S,17.5%
